Source: PubChem BioAssay (National Center for Advancing Translational Sciences (NCATS))
KinaseGlo FLuc: Kinase-Glo luciferase inhibition (counter-screen). Q27757. Kinase-Glo luciferase, ATP luminescence, 8 min. Potency, µM (highest dose often 38.3 µM), without a hit: at the top dose activity change, negative = inhibition, most hits filed as inhibitors. 200,000 tested, 0.28% active. AID 1379; also: % is scaled to controls: 0 for no effect and ±100 for the full control effect; nearly all actives have a fitted effect of over 60% in size
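Light output from Kinase-Glo luciferase with luciferin and 10 uM ATP in 50 mM imidazole pH 7.2, KCl, MgCl2, Tween 20, BSA; compound pin-delivered, 8-min ambient incubation, then luminescence read.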
FLuc modulator: counter-screen for miR-21 project: firefly luciferase inhibitors or activators; P08659; purified FLuc, Km substrates, luminescence inhibition; Potency, µM (series often up to 57.5 µM), without a hit: at the highest dose activity change, negative = inhibition, hits mostly inhibitors; 360,000 tested, 6.9% active; AID 588342;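 also: plate controls were vehicle for no effect and reference inhibitor for full effect; nearly all actives have a fitted effect of over 55% in size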
Target sequence (P08659 whole entry, looked up): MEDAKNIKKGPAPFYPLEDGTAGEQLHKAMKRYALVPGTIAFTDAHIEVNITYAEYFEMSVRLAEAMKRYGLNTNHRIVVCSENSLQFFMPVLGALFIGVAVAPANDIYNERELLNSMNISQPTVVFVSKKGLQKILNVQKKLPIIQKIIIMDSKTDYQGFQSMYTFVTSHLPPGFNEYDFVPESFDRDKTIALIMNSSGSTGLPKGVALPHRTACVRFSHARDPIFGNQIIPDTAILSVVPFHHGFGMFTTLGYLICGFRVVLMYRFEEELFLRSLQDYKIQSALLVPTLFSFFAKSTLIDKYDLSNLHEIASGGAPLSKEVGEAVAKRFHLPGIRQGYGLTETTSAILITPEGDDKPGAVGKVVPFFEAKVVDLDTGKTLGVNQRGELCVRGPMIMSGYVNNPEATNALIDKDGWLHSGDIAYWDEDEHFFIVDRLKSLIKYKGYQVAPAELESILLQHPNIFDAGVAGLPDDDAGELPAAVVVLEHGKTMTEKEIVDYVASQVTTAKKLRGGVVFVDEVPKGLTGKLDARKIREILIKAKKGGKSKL
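Purified P. pyralis luciferase (10nM final) with 10uM D-luciferin and 10uM ATP (Km levels) in 50mM Tris acetate pH 7.5, 10mM Mg acetate, 0.01% Tween-20, 0.05% BSA; qHTS 6-point titration, ~60 µM downward; luminescence read.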
SMN2 splice up: increases expression of the SMN2 splice variant. AID 1458. Potency, µM (top dose mostly 46.1 µM), for the others: at the top dose activity change, positive = activation, most hits filed as activators. 210,000 tested, 2.8% active. HEK293 SMN2-luciferase splicing reporter, luminescence, 30-36 h; also: % of control where 0% means no effect; nearly all actives have a fitted effect of over 55% in size
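HEK293 cells carry an SMN2 minigene-luciferase reporter in which exon 7 inclusion puts luciferase in frame. Cells were seeded at 2000 cells/well, attached for 10-12 hours, then exposed to compounds for 30-36 hours at 37C before ONE-Glo luminescence.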
NPC1 promoter act: activators of NPC1 promoter | Huh7 NPC1 promoter luciferase reporter, 24 h | 320,000 tested, 2.4% active | Potency, µM (highest dose often 9.22 µM), for inactives: top-dose activation, most hits filed as activators; also: % of control where 0% means no effect; nearly all actives have a fitted effect of over 60% in size
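Luminescence from an NPC1 promoter-driven luciferase reporter in stably transfected Huh7 cells was measured after 24 h compound treatment at 37 °C, followed by 10 min ambient incubation with luciferase detection reagent.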
Rab9 promoter act: Rab9 promoter activation | Huh7 Rab9 promoter-luciferase reporter, luminescence, 24 h | Potency, µM (doses to about 9.22 µM), for inactives: at the top dose activation, negative = inhibition, hits mostly activators | 320,000 tested, 2.8% active; also: % of control where 0% means no effect; nearly all actives have a fitted effect of over 60% in size
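Using Huh7 cells stably transfected with Rab9 promoter–luciferase, compounds were incubated 24 h at 37 °C, 5% CO2; luciferase luminescence was read 10 min after reagent addition.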
ELG1 genotox: inducers of genotoxicity in HEK293T ELG1-luciferase cells | 330,000 tested, 1.3% active | Potency, µM (highest dose often 46 µM), for the others: at the highest dose activity change, positive = activation, usual class: activators | HEK293T ELG1-luciferase reporter, luminescence, 16 h; also: % of control where 0% means no effect; nearly all actives have a fitted effect of over 60% in size
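16 hr compound incubation (37 °C, 5% CO2) of HEK293T cells carrying luciferase-tagged ELG1; luciferase then measured by ONE-Glo luminescence after 30 min at RT.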
* = called active by the depositor; u = inconclusive; x = no result given; [ ] = dose if it differs, or a comment. Sampled rows, rich in hits. Any-hit rate of the full collection: about 7.3%. Calls follow the shape of the dose curve; as a rule, active = well fitted curve in the direction sought with a large enough effect; inconclusive = small, poorly fitted or top-dose-only effect, or another doubt; inactive = no such curve, though single readings can be large; an effect the other way counts as inactive or inconclusive. Potency is read from the fitted curve at half-maximal effect.

SMILES	KinaseGlo FLuc	FLuc modulator	SMN2 splice up	NPC1 promoter act	Rab9 promoter act	ELG1 genotox
N#Cc1c(N)nc2c(c1-c1cccnc1)CCCCC2	1.6%	4.8%	-6.9%	4.1%	5.3%	-17.5%
CCCOc1ccc(C(=O)CCC(=O)OCC(=O)N(C)c2c(N)n(Cc3ccccc3)c(=O)[nH]c2=O)cc1	x	u	x	0.4%	2.6%	-3.2%
Cc1ccc(N2C(=O)Nc3cc(Cl)c(Cl)cc3N2O)cc1Cl	0.4%	16.9µM*	-18.9%	-1.3%	0.1%	0.9%
CCN(CC(=O)Nc1c(F)cccc1F)C(=O)c1ccc(Cl)c(S(=O)(=O)N2CCCCC2)c1	x	4.2%	x	-3.3%	1.6%	-4.4%
Cc1cccc(-n2ncc3c(N4CCOCC4)ncnc32)c1	u	0.536µM*	-67.7%	0.355µM*	0.355µM*	u
O=C(NN=C1CCN(Cc2ccccc2)CC1)c1cccc(S(=O)(=O)Nc2ccccc2Cl)c1	-1.5%	4.3%	5.4%[1.84 µM]	-3.6%	-3.1%	0.5%
COC(=O)c1ccc(CO/N=C2\CCCc3nonc32)cc1	-3.0%	u	0.5%	14.8%	u	6.7%
Cc1nn(CC(C)C)c(=S)[nH]c1=O	-0.1%	0.3%	5.62µM*	-4.1%	-8.6%	-3.6%
Cc1cccc(CSc2ncnc3ccccc23)c1	0.7%	u	3.8%	-2.0%	23.7%	0.1%
O=C(O)c1ccc(/C=C2\COc3ccccc3C2=O)cc1	x	19µM*	x	-2.9%	-7.7%	-4.6%
COc1cc(OC)c(/C=N/NC(N)=S)cc1Br	-1.9%	2.3%	22.5%	-2.0%	-8.3%	17.7%
CN(CC(=O)Nc1ccccc1Cl)C(=O)COC(=O)c1ccc(Cl)cc1[N+](=O)[O-]	x	3.0%	x	-4.2%	-2.6%	-5.5%
CCOc1ccc2nc(N3CCCC(C(=O)NCc4ccccc4OC)C3)sc2c1 (stereo not given)	x	u	11.3%	x	x	x
O=C(O)CSc1ccc2ccccc2n1	-1.5%	1.0%	-9.4%	2.0%	-4.3%	-1.7%
Cc1ccc2cccc(Oc3ncnc4scc(-c5ccc(Cl)cc5)c34)c2n1	1.3%	6.2%	-23.9%	-2.5%	-1.8%	-4.0%
CCOc1ccc(-c2cc(C(=O)N3CCN(c4ccc(C)cc4)C(C)C3)c3ccccc3n2)cc1 (stereo not given)	x	4.78µM*	x	x	x	x
CCC(C)c1ccc(O)c(NC(=O)c2cccnc2)c1 (stereo not given)	-1.2%	-2.1%	-2.8%	-1.5%	0.8%	-2.9%
O/N=C/c1ccccc1OCc1ccccc1Cl	-0.7%	-5.3%	0.9%	2.9%	0.9%	1.9%
COCCNC(=O)c1ccc2c(=O)n(Cc3ccco3)c(SCC(=O)Nc3ccc(OC)cc3OC)nc2c1	x	0.7%	x	-2.3%	0.5%	4.9%
Cc1ccc(-n2ncc3c(NC4CCCC4)ncnc32)cc1	x	0.379µM*	x	x	x	x
CCOC(=O)C1CCN(C(=O)c2ccccc2Oc2ccccc2)CC1	-2.9%	2.1%	-10.1%	-2.4%	-3.4%	0.2%
COc1ccc(NC(=O)/C(C#N)=C/c2cc(C)n(-c3ccc(F)cc3)c2C)cc1	x	u	3.4%	x	x	x
O=C1CNC(=O)N1c1ccc(Cl)cc1	x	-2.3%	x	-6.0%	-2.1%	-2.6%
Fc1cccc(CSc2ccc(-c3ccco3)nn2)c1	-3.8%	12µM*	u	u	u	u
CC1(c2ccc([N+](=O)[O-])cc2)Nc2ccccc2S1 (stereo not given)	x	21.3µM*	x	u	u	u
SMILES	KinaseGlo FLuc	FLuc modulator	SMN2 splice up	NPC1 promoter act	Rab9 promoter act	ELG1 genotox
Cc1c(C(=O)OCC(=O)Nc2ccc(N3CCOCC3)cc2)oc2ccccc12	x	4.4%	x	3.5%	-2.8%	-5.7%
CS(=O)(=O)C1=NSC2=NC(=O)/C(=C\c3cccn3-c3ccc(Cl)cc3)C(=N)N21	-2.0%	-1.3%	9.6%	-0.2%	-9.6%	1.5%
COC(=O)c1ccc(NC(=O)CN2C(=O)c3ccccc3S2(=O)=O)cc1	x	-1.5%	x	0.7%	-0.3%	-0.3%
O=C1c2ccccc2C2=Nc3ccccc3SC(c3cccc(F)c3)C12 (stereo not given)	-1.4%	5.8%	-28.9%	-5.8%	-3.9%	-8.4%
COC(=O)c1c(C)n(-c2ccc(OC)cc2)c2ccc(O)cc12	-1.9%	0.1%	4.47µM*	-1.1%	-4.1%	-25.3%
CC(C)CC(NC(=O)OCC1c2ccccc2-c2ccccc21)C(=O)O (stereo not given)	-0.5%	x	12.6µM*	x	x	x
COc1ccc2c(c1OC)C(=O)N(c1nc(SC)n[nH]1)C2=O	x	2.1%	x	-4.7%	-0.4%	5.4%
O=C(c1ccc(-c2nc3ccccc3s2)s1)N1CCOCC1	u	0.379µM*	x	0.0891µM*	u	u
COc1ccc(C(=O)Nc2ccc3nc(N4CCN(C)CC4)cc(C)c3c2)c(OC)c1	x	16.9µM*	x	0.1%	-0.3%	7.3%
COc1ccc(-c2nc(-c3ccccc3OC)no2)cc1OC	-5.3%	15.1µM*	u	3.55µM*	u	11.0%
CCOc1ccc2nc(SCC(=O)N3CCN(C(=O)c4ccco4)CC3)sc2c1	-3.4%	16.9µM*	-14.3%	-0.3%	-5.6%	-9.4%
Cc1noc(C)c1COc1ccc(C(=O)Nc2ncccc2O)cc1	x	-0.2%	x	6.4%	14.1%	u
COC(=O)c1cc2oc(C)cc2n1Cc1cccc(Cl)c1	x	-0.8%	7.8%	x	x	x
O=C(N/N=C/c1ccc(O)cc1)c1ccncc1	x	-19.6%	x	-1.2%	-3.0%[1.84 µM]	-0.8%
COc1cc(/C=C(\C#N)C(=O)Nc2ccccn2)ccc1O	x	10.7µM*	x	-3.5%	-1.7%	u
CC(C)OCCCN1C=C2C(=O)C(C)(OC(=O)C3CCCC3)C(=O)C=C2C=C1c1ccsc1 (stereo not given)	-5.0%[7.66 µM]	x	1.0%[9.22 µM]	x	x	x
CC(C)n1c(NCc2ccccc2O)nc2ccccc21	x	-2.6%	x	-1.3%	-4.6%	-0.5%
CC(=O)N1c2ccc(S(=O)(=O)N3CCCCCC3)cc2CC1C(=O)NCc1cccc(F)c1 (stereo not given)	x	-5.3%	x	x	x	x
O=C(O/N=C1\CCCc2ccccc21)c1cccc(Cl)c1	-10.0%	3.01µM*	-1.4%	-0.4%	-8.6%	-2.3%
O=C(Nc1cccc(-c2cn3c(n2)SCC3)c1)c1ccc2c(c1)OCO2	-2.9%	10.7µM*	18.9%	25.9%	u	-10.2%
COCCn1c(=O)[nH]c2cc(C(=O)OC)ccc2c1=O	1.5%	1.8%	-6.6%	-0.3%	-5.5%	1.3%
COc1ccc(/C=C2\CCC(C3CCCC3)C2=O)c(OC)c1OC (stereo not given)	x	23.9µM*	x	-3.6%	0.3%[1.84 µM]	10.5%
COc1ccc(-c2cc(C(=O)OC(C)C(=O)Nc3c(C)n(C)n(-c4ccccc4)c3=O)c3ccccc3n2)cc1 (stereo not given)	-0.7%	13.5µM*	23.1%	1.1%	-1.2%	0.3%
